Only some compounds are listed: those with a hit (about 3% of all), similar ones and a draw of the others.
GDH-TPI counter – inhibits GDH-TPI coupling enzymes, artifact for Mtb FBA screen. inhibition, % at 4.8 µM. 1.2% of 360,000 active. GDH-TPI coupled enzyme counterscreen, NADH absorbance; in the data active = inhibition above about 30%;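 note: 0% = DMSO wells and 100% = wells lacking the enzyme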
BH1578 lux ind – quorum light induction in luxS cqsA deficient V. cholerae | V. cholerae BH1578 lux reporter, luminescence, 6 h | activation, % at 18.7 µM | 0.16% of 350,000 active | AID 588436; in the data active = activation mostly above about 9.7%, no sharp cut-off
FBA Mtb inh – inhibits M. tuberculosis FBA enzyme | P9WQA3 | inhibition, % at 1 µM | 2.3% of 360,000 active | AID 588726 | purified M. tuberculosis FBA, fluorescence read-out; in the data active = inhibition above about 27%;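 note: 0% = vehicle and 100% = reference inhibitor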
Target sequence (P9WQA3 whole entry, looked up): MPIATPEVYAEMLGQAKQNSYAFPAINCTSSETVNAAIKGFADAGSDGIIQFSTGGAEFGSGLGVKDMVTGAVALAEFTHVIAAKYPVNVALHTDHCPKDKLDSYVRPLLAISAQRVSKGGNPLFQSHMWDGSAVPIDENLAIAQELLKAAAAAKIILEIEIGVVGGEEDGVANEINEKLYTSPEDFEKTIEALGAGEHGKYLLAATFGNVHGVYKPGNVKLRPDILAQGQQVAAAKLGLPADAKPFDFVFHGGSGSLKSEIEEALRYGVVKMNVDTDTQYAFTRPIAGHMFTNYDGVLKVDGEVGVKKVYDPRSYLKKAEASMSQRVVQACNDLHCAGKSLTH
Mtb BioA inh – BioA (M. tuberculosis) enzyme inhibition | purified M. tuberculosis BioA enzyme, plate reader | 0.096% of 360,000 active | AID 602481 | inhibition, % at 9.99 µM; in the data active = inhibition above about 40%
Numbers without * were called inactive; i = inactive; . = no result given; + = active, no number.

SMILES	GDH-TPI counter	BH1578 lux ind	FBA Mtb inh	Mtb BioA inh
Cc1noc(C)c1NC(=O)Nc1cccc2c1O[C@H](CN(C)C(=O)Nc1ccc3c(c1)OCO3)[C@@H](C)CN([C@@H](C)CO)C2=O	.	.	.	1
CCn1cc(/C=C(\NC(=O)c2ccc(OC)cc2)C(=O)N2CCOCC2)c2ccccc21	38*	i	3	-3
CC(c1nccs1)N(C)c1nc2nonc2nc1NC1CC1 (configuration not stated)	33*	-1	-2	-1
O=C(C[C@@H]1CC[C@H](NC(=O)Nc2cc(F)ccc2F)[C@@H](CO)O1)NCc1ccc2c(c1)OCO2	.	.	.	-1
Brc1c(-c2ccc3c(c2)OCO3)nc2ncccn12	9	i	3	2
CC(=O)Nc1ccc(S(=O)(=O)NCCNS(=O)(=O)c2ccc(NC(C)=O)cc2)cc1	-7	8	-2	-1
COC(=O)c1nnn(-c2nonc2N)c1CSc1nc2ccccc2o1	6	-2	3	.
C[C@H]1CCCCO[C@@H](CN(C)S(=O)(=O)c2cccs2)[C@@H](C)CN([C@@H](C)CO)C(=O)c2cc(NC(=O)Nc3ccc4c(c3)OCO4)ccc2O1	.	.	.	1
O=C(NCc1ccccc1)c1ccc(Br)cc1[N+](=O)[O-]	.	.	.	-2
CC1=N/C(=C\c2ccc([N+](=O)[O-])cc2)C(=O)N1c1ccc(Br)c(C)c1	39*	i	-3	-1
O=C(C[C@@H]1CC[C@@H]2[C@H](COC[C@H](O)CN2C(=O)Nc2ccc(C(F)(F)F)cc2)O1)NCCc1ccncc1	.	.	.	-4
Cc1c(CC(=O)O)c(=O)oc2cc(OCc3ccc(F)cc3Cl)ccc12	12	i	167*	-1
CC(=O)COc1ccc2c3c(c(=O)oc2c1C)CCCCC3	16	i	115*	1
O=C(C[C@H]1CC[C@H]2[C@@H](COC[C@H](O)CN2Cc2ccc(Cl)cc2)O1)NCc1cccc(F)c1	.	.	.	0
CCn1cc(/C=C(\NC(=O)c2ccc(OC)c(OC)c2)C(=O)N2CCOCC2)c2ccccc21	28	-1	-3	1
CCCN1C[C@@H](C)[C@H](OC)CN(C)C(=O)c2ccc(NC(=O)c3cccc(OC)c3)cc2OC[C@H]1C	.	.	.	-3
C[C@@H]1CN([C@H](C)CO)C(=O)CCCn2cc(nn2)CO[C@@H]1CN(C)Cc1ccc(C(=O)Nc2ccccc2N)cc1	.	.	.	1
COCCCNC(=O)c1ccc2c(=O)n(CC3CCCO3)c(=S)[nH]c2c1 (configuration not stated)	9	i	2	-1
Clc1ccccc1CN1CCN(/N=C/C=C/c2ccco2)CC1	42*	0	-1	.
CCCCN(C)Cc1c(O)ccc2c(=O)c(-c3ccccc3OC)coc12	41*	i	163*	0
C=CCn1c(=O)[nH]c2cc(C(=O)N3CCN(c4ccc(C(C)=O)cc4)CC3)ccc2c1=O	36*	i	-1	-416
CCOCC(=O)Nc1cc(-c2cn3cccnc3n2)ccc1C	14	3	+	0
COc1ccc2cc3cc(C(=O)NCc4cccnc4)oc3nc2c1	23	0	+	.
O=C(c1ccco1)N1CCN(Cc2cc(=O)oc3cc(O)ccc23)CC1	26	0	+	-1
Cc1ccc(S(=O)(=O)/N=C2/NC(=O)/C(=C\c3ccccc3)S2)cc1	39*	-2	0	3
SMILES	GDH-TPI counter	BH1578 lux ind	FBA Mtb inh	Mtb BioA inh
C[C@@H]1CN([C@H](C)CO)C(=O)c2cc(C#CC3CCCCC3)cnc2O[C@@H]1CN(C)Cc1ccncc1	.	.	.	1
CCOC(=O)N1CCC(Nc2nc3ccccc3nc2NS(=O)(=O)c2ccc(Cl)cc2)CC1	42*	i	5	.
Cn1c(NNC(=O)/C=C/c2ccc3c(c2)OCO3)cc(=O)n(C)c1=O	39*	0	10	-4
O=S1(=O)N=C(N/N=C/c2cccs2)c2ccccc21	39*	0	-3	0
Cc1cc(C)n(C(=O)c2cc3ccccc3c(=O)o2)n1	3	17*	2	-1
N=c1c(C(=O)NCC2CCCO2)cc2c(=O)n3ccccc3nc2n1Cc1cccnc1 (configuration not stated)	16	-1	+	5
COc1ccc(CNC(=O)C[C@H]2C=C[C@@H](NC(=O)Nc3ccc4c(c3)OCO4)[C@H](CO)O2)cc1	.	.	.	-1
CCOC(=O)CNC(=O)c1ccccc1Br	3	0	+	0
Cn1c(=O)c2cc(NC(=S)NC3CCCCC3)ccc2n1Cc1ccc(F)cc1	12	0	17	0
CCc1cccc2c(/C=N/NC(=O)c3cccc(S(=O)(=O)Nc4ccccc4Cl)c3)c[nH]c12	37*	0	4	.

Assay outcomes as filed in PubChem.
